Six molecules from PubChem BioAssay (EPA / NIEHS) can be followed below.

Structures are written as SMILES. Results filed as inconclusive are left out. Some structures have more than one record in an assay (separate samples or runs), and their calls can disagree. Activity calls are given as the source filed them. The calls were made as follows, unless noted: active = hit-call score of the fitted dose curve at least 0.9, where 1 is the maximum; inactive = score below 0.9.

In assay [1] the target is human RAR-related Orphan Receptor gamma (RORg), RORC (gene 6097) (UniProt P51449). The assay is described as follows: ATG_RORg_TRANS: Attagene TRANS-FACTORIAL HepG2 Assay for human RAR-related Orphan Receptor gamma (RORg) (AID 2283011; active = hit-call score of the fitted dose curve at least 0.9, where 1 is the maximum). The procedure, abridged:
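Readout: reporter transcript induction (RT-PCR, fluorescent primer extension, capillary electrophoresis) after 24 h compound exposure of transiently transfected HepG2 cells carrying a RORg-Gal4 chimera and GAL4-UAS reporters; DMSO served as baseline, with increasing signal fitted.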

The target of assay [2] is Retinoic acid receptor RXR-alpha (Homo sapiens) (UniProt P19793). Nature of the assay: ATG_RXRa_TRANS: Attagene TRANS-FACTORIAL HepG2 Assay for human Retinoid X Receptor alpha (RXRa) (AID 2283012; active = hit-call score of the fitted dose curve at least 0.9, where 1 is the maximum). The procedure, abridged: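 Cells (HepG2) carried transiently transfected GAL4-responsive reporter units. Following a 24 h chemical incubation, reporter mRNA induction was read via RT-PCR fragment analysis; DMSO served as negative control and baseline.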
Chain of Retinoic acid receptor RXR-alpha (Homo sapiens) (P19793 whole entry, looked up, the tested form may be a part): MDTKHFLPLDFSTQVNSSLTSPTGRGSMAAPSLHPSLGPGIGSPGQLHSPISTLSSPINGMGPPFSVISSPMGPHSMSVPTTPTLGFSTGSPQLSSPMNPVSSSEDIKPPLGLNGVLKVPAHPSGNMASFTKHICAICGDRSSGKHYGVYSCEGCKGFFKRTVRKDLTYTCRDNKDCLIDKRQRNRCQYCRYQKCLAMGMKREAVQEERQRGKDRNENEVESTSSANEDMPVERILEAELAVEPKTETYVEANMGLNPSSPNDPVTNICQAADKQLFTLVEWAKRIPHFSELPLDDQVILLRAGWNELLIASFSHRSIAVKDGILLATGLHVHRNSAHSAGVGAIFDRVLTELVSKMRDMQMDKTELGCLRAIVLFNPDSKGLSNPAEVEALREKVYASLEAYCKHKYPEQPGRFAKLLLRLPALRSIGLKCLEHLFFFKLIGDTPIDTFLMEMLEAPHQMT

The target in assay [3] is human Retinoid X Receptor beta (RXRb), RXRB (gene 6257) (UniProt P28702). The assay is described as follows: ATG_RXRb_TRANS: Attagene TRANS-FACTORIAL HepG2 Assay for human Retinoid X Receptor beta (RXRb) (AID 2283013; active = hit-call score of the fitted dose curve at least 0.9, where 1 is the maximum). An outline of the steps: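 Multiplexed TRANS reporter assay in HepG2; 24 h dosing; reporter mRNA by RT-PCR/CE fluorescence; gain-of-signal relative to DMSO.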
Chain of human Retinoid X Receptor beta (RXRb), RXRB (gene 6257) (P28702 whole entry, looked up): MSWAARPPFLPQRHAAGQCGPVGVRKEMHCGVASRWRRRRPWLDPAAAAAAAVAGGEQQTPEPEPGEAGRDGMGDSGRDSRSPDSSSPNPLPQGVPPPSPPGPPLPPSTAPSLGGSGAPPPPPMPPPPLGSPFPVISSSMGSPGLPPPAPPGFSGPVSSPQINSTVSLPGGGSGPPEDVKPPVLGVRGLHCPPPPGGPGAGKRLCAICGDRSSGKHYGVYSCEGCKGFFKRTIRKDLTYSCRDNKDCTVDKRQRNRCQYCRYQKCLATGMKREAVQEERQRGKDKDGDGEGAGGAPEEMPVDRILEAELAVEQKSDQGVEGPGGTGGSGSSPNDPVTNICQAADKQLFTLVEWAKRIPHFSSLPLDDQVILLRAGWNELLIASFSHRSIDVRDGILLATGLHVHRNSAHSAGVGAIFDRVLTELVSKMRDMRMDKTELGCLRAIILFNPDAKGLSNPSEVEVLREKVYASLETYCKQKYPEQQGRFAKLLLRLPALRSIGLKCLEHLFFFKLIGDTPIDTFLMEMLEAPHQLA

Assay [4] deals with human Thyroid Receptor alpha (THRa1), THRA (gene 7067) (UniProt P10827). Nature of the assay: ATG_THRa1_TRANS: Attagene TRANS-FACTORIAL HepG2 Assay for human Thyroid Receptor alpha (THRa1) (AID 2283014; active = hit-call score of the fitted dose curve at least 0.9, where 1 is the maximum). The procedure, abridged:
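HepG2 cells transiently transfected with multiplexed GAL4-UAS reporter units for exogenous chimeric THRa1-Gal4; reporter mRNA measured 24 h after dosing by RT-PCR, 6-FAM labelling, HpaI digestion and capillary electrophoresis. Gain-of-signal fitted versus DMSO baseline.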

Read-out in assay [5]: E-selectin (Homo sapiens) (UniProt P16581)
The assay is described as follows: BSK_3C_Eselectin: BioMAP Diversity Plus: 3C Assay for Eselectin Biomarker Activity (AID 2283015).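 As to outcome: cell surface E-selectin protein quantified by ELISA 24 h after dosing.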 The conditions noted are these: primary human endothelial cells (HUVEC); actives raise or lower the signal. The procedure, abridged:
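Primary human umbilical vein endothelial cells (3C system) were dosed with chemical and cell-surface E-selectin measured by ELISA 24 h later. Bidirectional curve fitting used DMSO as negative control and baseline.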

Read-out in assay [6]: Interleukin-1 alpha (IL1a), IL1A (gene 3552)
Nature of the assay: BSK_BE3C_IL1a: BioMAP Diversity Plus: BE3C Assay for Interleukin-1 alpha (IL1a) Biomarker Activity (AID 2283016). The settings on record: primary human bronchial epithelial cells; actives raise or lower the signal. An outline of the steps:
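Cultures of primary human bronchial epithelial cells receive test chemical. After 24 h, IL-1a is quantified by ELISA, while parallel wells are fixed in TCA and SRB-stained for total protein. Changes in either direction are fitted relative to DMSO.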

Read-out in assay [7]: Monocyte Chemoattractant Protein-1 (MCP1), CCL2 (gene 6347)
Nature of the assay: BSK_3C_MCP1: BioMAP Diversity Plus: 3C Assay for Monocyte Chemoattractant Protein-1 (MCP1) Biomarker Activity (AID 2283017). The settings on record: primary human endothelial cells (HUVEC); actives raise or lower the signal. An outline of the steps:
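Primary human umbilical vein endothelial cells (3C system) were exposed to test chemical for 24 h, after which MCP-1 was quantified by ELISA. Activity was fitted bidirectionally against DMSO as negative control and baseline.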

Read-out in assay [8]: Human Leukocyte Antigen - DR isotype (HLADR), HLA-DRA (gene 3122)
Nature of the assay: BSK_3C_HLADR: BioMAP Diversity Plus: 3C Assay for Human Leukocyte Antigen - DR isotype (HLADR) Biomarker Activity (AID 2283019). The settings on record: primary human endothelial cells (HUVEC); actives raise or lower the signal. The procedure, abridged: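 Primary human umbilical vein endothelial cells (3C system) were dosed with compound and cell-surface HLA-DR was quantified by ELISA at 24 h. Activity was fitted bidirectionally against DMSO as negative control and baseline.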

Read-out in assay [9]: Interleukin-8 (IL8), CXCL8 (gene 3576)
Nature of the assay: BSK_3C_IL8: BioMAP Diversity Plus: 3C Assay for Interleukin-8 (IL8) Biomarker Activity (AID 2283020). The conditions noted are these: primary human endothelial cells (HUVEC); actives raise or lower the signal. An outline of the steps: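 Human vascular endothelial cells (umbilical vein) in the 3C system; IL-8 level detected by ELISA at 24 h post-dose, with DMSO as baseline.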

Read-out in assay [10]: Monokine induced gamma interferon (MIG), CXCL9 (gene 4283)
The assay is described as follows: BSK_3C_MIG: BioMAP Diversity Plus: 3C Assay for Monokine induced gamma interferon (MIG) Biomarker Activity (AID 2283021). The settings on record: primary human endothelial cells (HUVEC); actives raise or lower the signal. The procedure, abridged: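 After 24 h of treatment, human umbilical vein endothelial cultures (3C system) had their MIG biomarker level determined by ELISA, with DMSO serving as negative control.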

The target in assay [11] is human Vitamin D Receptor (VDR), VDR (gene 7421) (UniProt P11473). Nature of the assay: ATG_VDR_TRANS: Attagene TRANS-FACTORIAL HepG2 Assay for human Vitamin D Receptor (VDR) (AID 2283022; active = hit-call score of the fitted dose curve at least 0.9, where 1 is the maximum). The procedure, abridged:
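HepG2 cells were transiently transfected with multiple GAL4-UAS reporter units, so signal reflects exogenous chimeric receptor-Gal4 activity. After 24 h compound exposure, reporter mRNA was measured by RT-PCR, fluorescent labelling and capillary electrophoresis, fitted for gain of signal versus DMSO.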

Assay [12] is described as follows: BSK_3C_SRB: Viability Assessment in the BioMAP Diversity Plus: 3C Assay (AID 2283023).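 Also: fitted both ways against DMSO so a hit may be signal rise or drop.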 The settings on record: primary human endothelial cells (HUVEC). The procedure, abridged:
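Primary human umbilical vein endothelial cells in the 3C system were read 24 h after compound dosing. Total protein was stained with 0.1% sulforhodamine B after 10% TCA fixation and read at 560 nm, with bidirectional fitting against DMSO as baseline.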

Read-out in assay [13]: Matrix Metallopeptidase 1 (MMP1), MMP1 (gene 4312)
The assay is described as follows: BSK_BE3C_MMP1: BioMAP Diversity Plus: BE3C Assay for Matrix Metallopeptidase 1 (MMP1) Biomarker Activity (AID 2283024). The conditions noted are these: primary human bronchial epithelial cells; actives raise or lower the signal. The procedure, abridged: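 Dose cells, wait 24 h, run MMP1 ELISA; cells are human bronchial epithelial primaries. Both increases and decreases relative to DMSO counted.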

The nature of assay [14]: BSK_3C_Vis: BioMAP Diversity Plus: 3C Assay for Morphology Visualization (AID 2283025).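 Also: fitted both ways so gain or loss versus DMSO counts.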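 As to AC50: light microscopy image of cell morphology used as background control.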 The settings on record: primary human endothelial cells (HUVEC). The procedure, abridged: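 Endothelial cells from human umbilical vein were treated with test chemicals for 24 h and inspected by light microscopy for changes in cell conformation.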
Read-out in assay [15]: Pselectin, SELP (gene 6403)
Nature of the assay: BSK_4H_Pselectin: BioMAP Diversity Plus: 4H Assay for Pselectin Biomarker Activity (AID 2283026). The settings on record: primary human endothelial cells (HUVEC); actives raise or lower the signal. An outline of the steps:
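Human vascular endothelium from umbilical vein; P-selectin measured by ELISA at 24 h post-dose, with cytotoxicity checked by sulforhodamine B total-protein staining in parallel cultures (0.1% SRB after 10% TCA fixation, read at 560 nm).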

Assay [16] in a line: BSK_4H_SRB: Viability Assessment in the BioMAP Diversity Plus: 4H Assay (AID 2283027).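 Also: cells exposed to compound for 24 h before staining.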 The conditions noted are these: primary human endothelial cells (HUVEC). An outline of the steps: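 Absorbance at 560 nm of SRB-stained total protein served as the viability read-out in confluent primary human umbilical vein endothelium 24 h after chemical treatment. Curves were fitted bidirectionally against DMSO as negative control.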

Assay [17] in a line: BSK_BE3C_SRB: Viability Assessment in the BioMAP Diversity Plus: BE3C Assay (AID 2283028). The conditions noted are these: primary human bronchial epithelial cells. The procedure, abridged:
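Human primary bronchial epithelial cells were exposed to test chemicals for 24 h. Total protein in parallel cultures was then measured by staining with 0.1% sulforhodamine B after 10% TCA fixation, with absorbance read at 560 nm. Activity was fitted bidirectionally against DMSO.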

Read-out in assay [18]: Thrombomodulin, THBD (gene 7056)
The assay is described as follows: BSK_3C_Thrombomodulin: BioMAP Diversity Plus: 3C Assay for Thrombomodulin Biomarker Activity (AID 2283029). The conditions noted are these: primary human endothelial cells (HUVEC); actives raise or lower the signal. The procedure, abridged: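 Thrombomodulin ELISA, human primary HUVEC, 24 h post-dose; data fitted in both directions relative to DMSO.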

Assay [19] concerns the target human Retinoic Acid Receptor gamma (RARg), RARG (gene 5916) (UniProt P13631). The assay is described as follows: ATG_RARg_TRANS: Attagene TRANS-FACTORIAL HepG2 Assay for human Retinoic Acid Receptor gamma (RARg) (AID 2283009; active = hit-call score of the fitted dose curve at least 0.9, where 1 is the maximum). The procedure, abridged: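 HepG2, RARg-GAL4 TRANS system, 24 h exposure; reporter mRNA by RT-PCR + CE fluorescence; increase over DMSO.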
Read-out in assay [20]: Monocyte Chemoattractant Protein-1 (MCP1), CCL2 (gene 6347)
Nature of the assay: BSK_4H_MCP1: BioMAP Diversity Plus: 4H Assay for Monocyte Chemoattractant Protein-1 (MCP1) Biomarker Activity (AID 2283018). The settings on record: primary human endothelial cells (HUVEC); actives raise or lower the signal. The procedure, abridged:
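Readout: MCP-1 ELISA on compound-treated HUVEC, sampled 24 h post-dosing. Baseline and negative control DMSO; bidirectional fit. Overt toxicity checked alongside by sulforhodamine B protein staining at time of biomarker measurement.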

Chain of human Thyroid Receptor alpha (THRa1), THRA (gene 7067) (P10827 whole entry, looked up, the tested form may be a part): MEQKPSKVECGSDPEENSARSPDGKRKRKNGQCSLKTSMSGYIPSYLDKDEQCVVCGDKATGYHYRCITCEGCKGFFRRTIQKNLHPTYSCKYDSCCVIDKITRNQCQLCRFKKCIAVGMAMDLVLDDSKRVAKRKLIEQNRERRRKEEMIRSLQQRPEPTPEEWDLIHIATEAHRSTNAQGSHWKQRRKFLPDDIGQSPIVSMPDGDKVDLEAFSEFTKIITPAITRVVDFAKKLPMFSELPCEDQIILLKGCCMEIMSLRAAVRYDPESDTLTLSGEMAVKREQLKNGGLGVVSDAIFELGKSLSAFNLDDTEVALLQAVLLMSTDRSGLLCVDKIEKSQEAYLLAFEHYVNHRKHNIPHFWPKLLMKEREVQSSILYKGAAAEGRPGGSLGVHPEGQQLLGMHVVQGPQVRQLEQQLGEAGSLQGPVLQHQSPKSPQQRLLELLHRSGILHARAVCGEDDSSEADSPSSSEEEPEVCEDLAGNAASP
Chain of E-selectin (Homo sapiens) (P16581 whole entry, looked up): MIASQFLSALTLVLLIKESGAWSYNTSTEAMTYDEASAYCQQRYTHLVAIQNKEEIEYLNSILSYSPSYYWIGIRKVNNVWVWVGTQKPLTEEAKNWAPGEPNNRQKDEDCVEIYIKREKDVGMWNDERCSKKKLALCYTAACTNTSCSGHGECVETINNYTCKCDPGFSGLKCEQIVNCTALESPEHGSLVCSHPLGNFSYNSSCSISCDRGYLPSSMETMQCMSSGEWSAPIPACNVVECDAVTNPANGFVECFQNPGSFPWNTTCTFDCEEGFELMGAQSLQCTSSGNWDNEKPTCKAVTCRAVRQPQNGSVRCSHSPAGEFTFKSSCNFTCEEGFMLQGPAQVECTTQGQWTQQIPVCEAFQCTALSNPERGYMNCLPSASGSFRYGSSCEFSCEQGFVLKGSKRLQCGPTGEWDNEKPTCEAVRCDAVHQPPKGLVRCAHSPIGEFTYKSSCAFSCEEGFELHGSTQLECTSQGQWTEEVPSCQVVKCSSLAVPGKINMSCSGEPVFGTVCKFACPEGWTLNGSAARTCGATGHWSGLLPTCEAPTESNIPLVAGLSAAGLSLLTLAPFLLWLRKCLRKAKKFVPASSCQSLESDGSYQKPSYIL
Chain of human RAR-related Orphan Receptor gamma (RORg), RORC (gene 6097) (P51449 whole entry, looked up, the tested form may be a part): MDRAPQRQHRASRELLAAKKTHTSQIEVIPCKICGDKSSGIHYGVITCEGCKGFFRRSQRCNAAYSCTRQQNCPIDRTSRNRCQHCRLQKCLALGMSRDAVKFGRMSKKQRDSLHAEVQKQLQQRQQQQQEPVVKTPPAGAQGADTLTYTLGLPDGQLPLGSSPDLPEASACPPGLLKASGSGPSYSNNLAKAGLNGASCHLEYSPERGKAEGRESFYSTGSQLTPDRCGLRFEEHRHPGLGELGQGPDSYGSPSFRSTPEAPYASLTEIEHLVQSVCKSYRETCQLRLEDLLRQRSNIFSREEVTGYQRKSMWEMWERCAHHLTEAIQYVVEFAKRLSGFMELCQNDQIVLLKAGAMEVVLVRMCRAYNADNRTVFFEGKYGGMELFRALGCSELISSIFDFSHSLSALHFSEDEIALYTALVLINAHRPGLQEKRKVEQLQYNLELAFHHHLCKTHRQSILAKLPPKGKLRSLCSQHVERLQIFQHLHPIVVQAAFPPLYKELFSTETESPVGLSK
Chain of human Vitamin D Receptor (VDR), VDR (gene 7421) (P11473 whole entry, looked up, the tested form may be a part): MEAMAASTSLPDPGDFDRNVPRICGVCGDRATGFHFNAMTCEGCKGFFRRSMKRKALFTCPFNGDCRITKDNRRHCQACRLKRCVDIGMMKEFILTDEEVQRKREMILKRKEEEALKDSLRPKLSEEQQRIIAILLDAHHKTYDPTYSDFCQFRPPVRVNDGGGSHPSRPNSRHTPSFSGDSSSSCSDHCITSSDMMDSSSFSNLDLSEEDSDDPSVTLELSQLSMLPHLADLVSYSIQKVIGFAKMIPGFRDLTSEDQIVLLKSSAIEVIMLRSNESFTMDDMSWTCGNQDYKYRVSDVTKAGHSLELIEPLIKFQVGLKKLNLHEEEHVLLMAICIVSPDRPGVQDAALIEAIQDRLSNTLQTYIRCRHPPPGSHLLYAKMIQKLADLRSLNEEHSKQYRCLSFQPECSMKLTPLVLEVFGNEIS
Chain of human Retinoic Acid Receptor gamma (RARg), RARG (gene 5916) (P13631 whole entry, looked up, the tested form may be a part): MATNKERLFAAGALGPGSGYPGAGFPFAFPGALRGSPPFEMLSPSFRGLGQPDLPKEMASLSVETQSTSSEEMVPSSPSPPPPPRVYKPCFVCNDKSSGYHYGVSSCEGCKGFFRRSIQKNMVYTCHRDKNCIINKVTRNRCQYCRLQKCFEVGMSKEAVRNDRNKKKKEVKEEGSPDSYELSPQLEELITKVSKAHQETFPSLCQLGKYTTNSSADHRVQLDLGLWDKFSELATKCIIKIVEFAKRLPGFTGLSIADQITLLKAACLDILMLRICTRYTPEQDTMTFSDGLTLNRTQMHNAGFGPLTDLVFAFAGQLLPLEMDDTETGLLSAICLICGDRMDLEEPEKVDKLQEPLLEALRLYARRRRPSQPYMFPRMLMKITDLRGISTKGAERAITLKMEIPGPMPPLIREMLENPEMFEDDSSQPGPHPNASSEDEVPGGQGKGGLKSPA

As usually defined, the AC50 is the concentration giving half of the maximal activity seen. For the molecule `CCOC(=O)C(Cl)Cc1cc(-n2nc(C)n(C(F)F)c2=O)c(F)cc1Cl` (stereo not drawn), the call in assay [1], in assay [2], in assay [3], in [4], in [5] and in assay [6] was inactive. Further, the result in [7], in assay [9], in assay [10], in assay [11], in assay [12] and in [13] was inactive. Also, the result in assay [14], in assay [15], in [16], in assay [17] and in [18] was inactive. Further, the AC50 in [8] was 9.55 µM (active).
As to `Cc1cc(Cl)ccc1OCC(=O)O`, the result in assay [1], in [4], in assay [5], in assay [6], in assay [7] and in assay [8] was inactive. In addition, the outcome in assay [9], in assay [10], in assay [12], in [13], in [14] and in assay [15] was inactive. The result in assay [16], in assay [17] and in assay [18] was inactive.
With `O=C(O)c1nc(Cl)ccc1Cl`, the result in [1], in assay [2], in [3], in [4], in assay [5] and in assay [6] was inactive. The result in assay [7], in [8], in assay [9], in assay [10], in [12] and in assay [13] was inactive. The result in assay [14], in assay [15], in assay [16], in [17] and in assay [18] was inactive. Further, the AC50 in [14] is 39 µM (active).
With `COP(=S)(OC)Oc1nc(Cl)c(Cl)cc1Cl`, the molecule was called inactive in [19], in assay [2], in assay [3], in [6], in assay [7] and in assay [8]. The outcome in [9], in assay [10], in assay [13], in assay [16], in assay [17] and in assay [18] was inactive. For the same molecule, the concentration at half-maximal activity (AC50) was 35.2 µM (active) in assay [5], 20 µM (active) in assay [12], 39 µM (active) in assay [14] and 20 µM (active) in [15].
With `CC1=C(C(=O)Nc2ccccc2)SCCO1`, the molecule was classed as inactive in [19], in assay [3], in assay [4], in assay [5], in [6] and in assay [7]. In addition, the outcome in [9], in [10], in [11], in [12], in assay [13] and in [14] was inactive. In addition, the outcome in assay [15], in assay [16], in assay [17] and in assay [18] was inactive. Further, the concentration at half-maximal activity (AC50) in assay [8] is 10.6 µM (active).
For `O=C(Nc1ccccc1)Nc1ccnc(Cl)c1`, the molecule was classed as inactive in [1], in assay [2], in assay [3], in assay [4], in assay [5] and in assay [6]. Further, the outcome in [9], in assay [10], in assay [11], in assay [12], in [13] and in assay [14] was inactive. Also, the result in assay [15], in assay [16] and in [17] was inactive. The concentration at half-maximal activity (AC50) was 9.83 µM (active) in assay [7], 20 µM (active) in [20], 20 µM (active) in assay [8] and 1.43 µM (active) in assay [18].
